The target of test [1] is Nuclear respiratory factor 1 (Homo sapiens) (UniProt Q16656). The test is described as follows: ATG_NRF1_CIS: Attagene CIS-FACTORIAL HepG2 Assay for human Nuclear Respiratory Factor 1 (NRF1) Orphan Gene (AID 2282987). As to conditions: HepG2 NRF1 cis-element reporter, Attagene multiplex; actives raise or lower the signal. In outline: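 Endogenous NRF1-driven reporter transcription measured in transiently transfected human HepG2 liver cells. Readout: reporter mRNA by RT-PCR and capillary electrophoresis with fluorescence detection, 24 h post-dosing. Gain or loss of signal fitted relative to DMSO baseline.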

The nature of test [2]: ATG_NFI_CIS: Attagene CIS-FACTORIAL HepG2 Assay for human Nuclear Factor I (NFI) (AID 2282989). The settings on record: HepG2 cis-regulatory reporter, NFI response element transcription; actives raise or lower the signal. In outline: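 Multiplexed cis-reporter system in human HepG2 cells reports native TF activity as reporter mRNA induction 24 h post-dose. Fragments labelled with 6-FAM, HpaI-digested and resolved by capillary electrophoresis; activity fitted both directions versus DMSO.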

Test [3] addresses Myc proto-oncogene protein (Homo sapiens) (UniProt P01106). The test is described as follows: ATG_Myc_CIS: Attagene CIS-FACTORIAL HepG2 Assay for human Myelocytomatosis (Myc) Proto-Oncogene Transcription Factor (AID 2282990). As to conditions: HepG2, Attagene cis-reporter transcription factor activity; actives raise or lower the signal. In outline:
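Read-out: fluorescent reporter mRNA fragments resolved by capillary electrophoresis after RT-PCR. Human HepG2 liver cells carried transfected cis-element reporter units and were dosed for 24 h. Gain or loss of signal fitted relative to DMSO baseline.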

Test [4] is described as follows: ATG_NF_kB_CIS: Attagene CIS-FACTORIAL HepG2 Assay for human Nuclear Factor Kappa B (NF-kB) (AID 2282991). As to conditions: HepG2 Attagene cis-factorial NF-kB reporter mRNA; actives raise or lower the signal. In outline:
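Read-out: reporter transcript levels quantified by RT-PCR plus capillary electrophoresis of 6-FAM-labelled, HpaI-cut fragments. Transfected HepG2 cells, 24 h compound exposure, endogenous NF-kB-driven cis element; gain or loss scored versus DMSO.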

Test [5] in a line: ATG_NRF2_ARE_CIS: Attagene CIS-FACTORIAL HepG2 Assay for human Nuclear Factor Erythroid 2 Related Factor 2 (NFR2) response to Antioxidant Response Elements (ARE) (AID 2282992). The settings on record: HepG2 Attagene ARE/NRF2 reporter, transcription factor activity; actives raise or lower the signal. In outline:
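Cis-factorial assay: transfected HepG2 reporter library, 24 h dosing, mRNA readout via RT-PCR/CE; DMSO-referenced bidirectional analysis.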

Test [6] in a line: ATG_Oct_MLP_CIS: Attagene CIS-FACTORIAL HepG2 Assay for human Octamer-Binding Transcription Factor (Oct) (AID 2282993). The settings on record: HepG2 Attagene cis-factorial Oct reporter, mRNA; actives raise or lower the signal. In outline: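 After 24 h compound exposure, transfected HepG2 cells were lysed for total RNA; reporter-specific cDNA was PCR-amplified, fluorescently labelled and sized by capillary electrophoresis. Bidirectional curve fitting used DMSO as baseline.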

The target in test [7] is Cellular tumor antigen p53 (Homo sapiens) (UniProt P04637). The test is described as follows: ATG_p53_CIS: Attagene CIS-FACTORIAL HepG2 Assay for human p53 Transcription Factor (AID 2282994). The settings on record: HepG2 p53 cis-element reporter, Attagene mRNA; actives raise or lower the signal. In outline:
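Using HepG2 hepatoma cells carrying cis-acting multiplexed reporters, mRNA induction is detected after a 24 h exposure. Gain- and loss-of-signal responses are fitted relative to DMSO-treated cells.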

Test [8] can be described thus: BSK_3C_TissueFactor: BioMAP Diversity Plus: 3C Assay for Tissue Factor Biomarker Activity (AID 2282997). As to conditions: BioMAP 3C HUVEC, tissue factor biomarker readout; actives raise or lower the signal. In outline: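 ELISA read-out of Tissue Factor levels on human umbilical vein endothelium collected 24 h after chemical dosing. Gain or loss of signal was fitted relative to DMSO.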

A short description of test [9]: BSK_3C_uPAR: BioMAP Diversity Plus: 3C Assay for Urokinase-type plasminogen activator receptor (uPAR) Biomarker Activity (AID 2282998). The settings on record: BioMAP 3C HUVEC, uPAR biomarker ELISA; actives raise or lower the signal. In outline:
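Values derive from bidirectional curve fitting relative to DMSO, which served as baseline of activity. uPAR was measured by ELISA in human umbilical vein endothelial primary cultures 24 h after compound addition.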

Test [10] is described as follows: BSK_3C_VCAM1: BioMAP Diversity Plus: 3C Assay for Vascular cell adhesion molecule 1 (VCAM1) Biomarker Activity (AID 2282999). The settings on record: BioMAP 3C HUVEC, VCAM1 ELISA, cytokine-stimulated; actives raise or lower the signal. In outline:
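Human umbilical vein endothelial cells (3C system), biomarker read by ELISA 24 h after dosing; bidirectional fit against DMSO baseline. Cytotoxicity tracked by SRB total-protein staining in parallel cultures at biomarker time.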

The nature of test [11]: BSK_4H_Eotaxin3: BioMAP Diversity Plus: 4H Assay for Eotaxin 3 Biomarker Activity (AID 2283000).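 Note: CCL26 protein level quantified by ELISA in parallel with SRB cytotoxicity check.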 As to conditions: primary human endothelial cells (HUVEC); actives raise or lower the signal. In outline: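 Chemicals were added to human umbilical vein endothelium cultures, and Eotaxin-3 was quantified by ELISA at 24 h. Values were derived by bidirectional fitting with DMSO serving as negative control and activity baseline.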

Test [12] addresses human Peroxisome Proliferator-activated Receptor delta (PPARd), PPARD (gene 5467) (UniProt Q03181). The test is described as follows: ATG_PPARd_TRANS: Attagene TRANS-FACTORIAL HepG2 Assay for human Peroxisome Proliferator-activated Receptor delta (PPARd) (AID 2283002; active = hit-call score of the fitted dose curve at least 0.9, where 1 is the maximum). In outline: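 Read-out: reporter mRNA induction, quantified by fluorescent RT-PCR products resolved by capillary electrophoresis. Human HepG2 liver cells carried transiently transfected Gal4-UAS reporter constructs with chimeric NR-Gal4 fusions. Cells were dosed for 24 h; DMSO served as baseline.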

Read-out in test [13]: Intercellular Adhesion Molecule 1 (ICAM1), ICAM1 (gene 3383)
The test is described as follows: BSK_3C_ICAM1: BioMAP Diversity Plus: 3C Assay for Intercellular Adhesion Molecule 1 (ICAM1) Biomarker Activity (AID 2283003). The settings on record: primary human endothelial cells (HUVEC); actives raise or lower the signal. In outline:
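Primary human umbilical vein endothelial cells in the BioMAP 3C system were exposed to chemicals for 24 h, then ICAM-1 was quantified by ELISA. Activity was fitted bidirectionally against the DMSO negative control baseline.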

Test [14] has as its target human Retinoic Acid Receptor beta (RARb), RARB (gene 5915) (UniProt P10826). The test is described as follows: ATG_RARb_TRANS: Attagene TRANS-FACTORIAL HepG2 Assay for human Retinoic Acid Receptor beta (AID 2283004; active = hit-call score of the fitted dose curve at least 0.9, where 1 is the maximum). In outline: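 Transient transfection of HepG2 with multiple reporter units → chemical dosing, 24 h → total RNA isolation → RT with oligo(dT) → reporter-specific PCR, 6-FAM primer extension, HpaI digest → capillary electrophoresis. Positive direction vs DMSO control.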

For test [15], the target named is Retinoic acid receptor alpha (Homo sapiens) (UniProt P10276). The test is described as follows: ATG_RARa_TRANS: Attagene TRANS-FACTORIAL HepG2 Assay for human Retinoic Acid Receptor alpha (RARa) (AID 2283005; active = hit-call score of the fitted dose curve at least 0.9, where 1 is the maximum). In outline: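 HepG2 transiently transfected with multiplex GAL4-UAS reporter units including a human RARa–GAL4 chimera; 24 h compound exposure. Reporter mRNA quantified by RT-PCR, 6-FAM labeling and capillary electrophoresis; gain of signal versus DMSO.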

Test [16] in a line: BSK_3C_Proliferation: Cell Proliferation Assessment in the BioMAP Diversity Plus: 3C Assay (AID 2283006). As to conditions: primary human endothelial cells (HUVEC). In outline: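 Human umbilical vein endothelial cells were grown sub-confluent and exposed to chemical for 48 h, then fixed with 10% TCA and stained with 0.1% sulforhodamine B; absorbance at 560 nm gave relative cell number, fitted bidirectionally against DMSO baseline.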

In test [17] the target is Peroxisome proliferator-activated receptor gamma (Homo sapiens) (UniProt P37231). The test is described as follows: ATG_PPARg_TRANS: Attagene TRANS-FACTORIAL HepG2 Assay for human Peroxisome Proliferator-activated Receptor-gamma (PPARg) (AID 2283007; active = hit-call score of the fitted dose curve at least 0.9, where 1 is the maximum). In outline:
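Read-out: reporter mRNA induction, detected by fluorescence after RT-PCR and capillary electrophoresis. Transiently transfected human HepG2 liver cells carrying a chimeric NR-Gal4 construct were dosed for 24 h; activity was fitted upward relative to DMSO.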

Test [18] deals with Nuclear receptor subfamily 1 group I member 2 (Homo sapiens) (UniProt O75469). The test is described as follows: ATG_PXR_TRANS: Attagene TRANS-FACTORIAL HepG2 Assay for human Pregnane X Receptor (PXR) (AID 2283008; active = hit-call score of the fitted dose curve at least 0.9, where 1 is the maximum). In outline:
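Fluorescence intensity of FAM-labelled, HpaI-digested reporter amplicons, separated by capillary electrophoresis, quantifies induction. HepG2 cells with PXR-Gal4 trans-reporter system were exposed 24 h; DMSO defines baseline.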

Test [19] deals with human Retinoic Acid Receptor gamma (RARg), RARG (gene 5916) (UniProt P13631). The test is described as follows: ATG_RARg_TRANS: Attagene TRANS-FACTORIAL HepG2 Assay for human Retinoic Acid Receptor gamma (RARg) (AID 2283009; active = hit-call score of the fitted dose curve at least 0.9, where 1 is the maximum). In outline:
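HepG2 cells transiently transfected with multiplexed reporter units expressing chimeric RARg-GAL4 and GAL4-UAS-driven reporters; 24 h compound exposure. Reporter mRNA quantified by RT-PCR with fluorescent labelling and capillary electrophoresis; gain-of-signal fitted relative to DMSO baseline.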

Test [20] addresses human Peroxisome Proliferator-activated Receptor alpha (PPARa), PPARA (gene 5465) (UniProt Q07869). The test is described as follows: ATG_PPARa_TRANS: Attagene TRANS-FACTORIAL HepG2 Assay for human Peroxisome Proliferator-activated Receptor alpha (PPARa) (AID 2283001; active = hit-call score of the fitted dose curve at least 0.9, where 1 is the maximum). In outline:
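Measures transcriptional activity of an exogenous chimeric PPARa-Gal4 protein in transiently transfected HepG2 cells after 24 h dosing. Reporter mRNA quantified via RT-PCR and capillary electrophoresis; DMSO served as negative control.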

Molecules are shown by their SMILES. Records with an inconclusive call do not appear. Activity calls are given as the source filed them. Rule for the calls, unless noted: active = hit-call score of the fitted dose curve at least 0.9, where 1 is the maximum; inactive = score below 0.9.

Sequence of Nuclear receptor subfamily 1 group I member 2 (Homo sapiens) (O75469 whole entry, looked up, the tested form may be a part): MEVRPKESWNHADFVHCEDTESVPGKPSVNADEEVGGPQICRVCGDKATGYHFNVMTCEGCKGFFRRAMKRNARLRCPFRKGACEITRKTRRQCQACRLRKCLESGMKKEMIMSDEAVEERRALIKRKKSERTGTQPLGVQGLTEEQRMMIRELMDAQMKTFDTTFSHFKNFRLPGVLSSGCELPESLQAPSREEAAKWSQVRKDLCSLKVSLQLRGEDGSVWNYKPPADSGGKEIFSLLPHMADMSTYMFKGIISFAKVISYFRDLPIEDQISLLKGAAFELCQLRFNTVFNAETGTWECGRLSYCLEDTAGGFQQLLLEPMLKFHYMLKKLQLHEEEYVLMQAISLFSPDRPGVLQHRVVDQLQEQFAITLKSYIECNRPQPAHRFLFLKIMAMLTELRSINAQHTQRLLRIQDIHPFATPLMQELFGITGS
Sequence of Cellular tumor antigen p53 (Homo sapiens) (P04637 whole entry, looked up): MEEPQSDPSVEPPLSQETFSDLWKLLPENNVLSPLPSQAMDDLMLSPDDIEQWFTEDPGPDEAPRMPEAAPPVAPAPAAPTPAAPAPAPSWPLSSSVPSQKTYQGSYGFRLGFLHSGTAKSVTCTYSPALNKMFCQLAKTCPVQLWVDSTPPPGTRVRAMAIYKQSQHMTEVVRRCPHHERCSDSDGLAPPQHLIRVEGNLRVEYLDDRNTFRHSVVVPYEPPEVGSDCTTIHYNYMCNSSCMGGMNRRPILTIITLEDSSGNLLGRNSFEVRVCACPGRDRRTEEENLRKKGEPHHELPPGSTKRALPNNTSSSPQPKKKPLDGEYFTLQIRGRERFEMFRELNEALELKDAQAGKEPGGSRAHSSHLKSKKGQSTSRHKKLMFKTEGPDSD
Sequence of human Retinoic Acid Receptor beta (RARb), RARB (gene 5915) (P10826 whole entry, looked up): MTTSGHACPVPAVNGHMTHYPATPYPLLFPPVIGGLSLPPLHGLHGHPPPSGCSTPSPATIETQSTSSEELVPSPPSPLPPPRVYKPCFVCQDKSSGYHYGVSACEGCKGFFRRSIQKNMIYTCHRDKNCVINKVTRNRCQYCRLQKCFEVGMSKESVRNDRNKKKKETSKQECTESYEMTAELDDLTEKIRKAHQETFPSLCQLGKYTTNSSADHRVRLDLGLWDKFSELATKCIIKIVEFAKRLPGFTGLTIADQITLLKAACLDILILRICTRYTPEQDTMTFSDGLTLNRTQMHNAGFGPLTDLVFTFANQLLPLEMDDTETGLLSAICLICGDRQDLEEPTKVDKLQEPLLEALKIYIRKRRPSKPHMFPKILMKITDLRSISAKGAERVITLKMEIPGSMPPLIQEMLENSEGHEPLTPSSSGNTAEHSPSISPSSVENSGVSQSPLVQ
Sequence of Peroxisome proliferator-activated receptor gamma (Homo sapiens) (P37231 whole entry, looked up, the tested form may be a part): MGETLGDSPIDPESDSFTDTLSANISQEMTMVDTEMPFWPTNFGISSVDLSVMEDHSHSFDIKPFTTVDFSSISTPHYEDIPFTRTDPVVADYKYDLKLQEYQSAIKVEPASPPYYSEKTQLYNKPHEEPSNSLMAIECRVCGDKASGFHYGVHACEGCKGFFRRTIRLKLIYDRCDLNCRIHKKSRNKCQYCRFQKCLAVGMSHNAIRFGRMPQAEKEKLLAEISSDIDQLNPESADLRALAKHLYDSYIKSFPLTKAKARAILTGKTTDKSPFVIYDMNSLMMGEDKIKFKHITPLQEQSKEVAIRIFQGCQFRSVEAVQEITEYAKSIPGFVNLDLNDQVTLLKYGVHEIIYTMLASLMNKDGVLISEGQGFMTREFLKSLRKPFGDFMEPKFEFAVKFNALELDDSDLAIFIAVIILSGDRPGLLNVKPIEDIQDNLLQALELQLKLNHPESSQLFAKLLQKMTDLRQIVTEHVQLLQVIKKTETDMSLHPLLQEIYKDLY
Sequence of Myc proto-oncogene protein (Homo sapiens) (P01106 whole entry, looked up, the tested form may be a part): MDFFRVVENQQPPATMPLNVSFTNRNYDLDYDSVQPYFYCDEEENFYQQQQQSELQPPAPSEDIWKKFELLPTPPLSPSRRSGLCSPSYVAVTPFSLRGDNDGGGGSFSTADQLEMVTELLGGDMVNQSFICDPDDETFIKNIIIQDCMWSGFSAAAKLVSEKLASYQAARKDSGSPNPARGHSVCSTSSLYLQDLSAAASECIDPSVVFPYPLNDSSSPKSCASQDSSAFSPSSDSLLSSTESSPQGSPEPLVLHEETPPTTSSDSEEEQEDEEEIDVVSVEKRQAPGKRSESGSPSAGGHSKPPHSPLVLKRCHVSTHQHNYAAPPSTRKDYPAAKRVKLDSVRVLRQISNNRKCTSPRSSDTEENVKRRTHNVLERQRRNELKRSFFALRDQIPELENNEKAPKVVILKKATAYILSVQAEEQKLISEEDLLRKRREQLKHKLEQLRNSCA
Sequence of Retinoic acid receptor alpha (Homo sapiens) (P10276 whole entry, looked up, the tested form may be a part): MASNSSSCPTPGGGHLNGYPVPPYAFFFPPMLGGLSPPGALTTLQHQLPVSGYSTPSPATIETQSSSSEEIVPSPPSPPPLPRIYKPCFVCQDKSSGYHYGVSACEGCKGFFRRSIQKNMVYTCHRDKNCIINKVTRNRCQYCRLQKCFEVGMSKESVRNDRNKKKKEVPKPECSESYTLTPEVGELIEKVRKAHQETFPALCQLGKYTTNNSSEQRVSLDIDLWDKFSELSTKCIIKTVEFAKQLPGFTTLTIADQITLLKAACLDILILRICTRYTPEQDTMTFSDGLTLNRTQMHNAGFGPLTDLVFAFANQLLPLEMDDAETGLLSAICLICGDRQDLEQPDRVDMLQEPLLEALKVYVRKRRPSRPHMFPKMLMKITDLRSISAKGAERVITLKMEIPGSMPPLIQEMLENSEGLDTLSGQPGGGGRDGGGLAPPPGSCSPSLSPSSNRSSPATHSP
Sequence of human Peroxisome Proliferator-activated Receptor delta (PPARd), PPARD (gene 5467) (Q03181 whole entry, looked up, the tested form may be a part): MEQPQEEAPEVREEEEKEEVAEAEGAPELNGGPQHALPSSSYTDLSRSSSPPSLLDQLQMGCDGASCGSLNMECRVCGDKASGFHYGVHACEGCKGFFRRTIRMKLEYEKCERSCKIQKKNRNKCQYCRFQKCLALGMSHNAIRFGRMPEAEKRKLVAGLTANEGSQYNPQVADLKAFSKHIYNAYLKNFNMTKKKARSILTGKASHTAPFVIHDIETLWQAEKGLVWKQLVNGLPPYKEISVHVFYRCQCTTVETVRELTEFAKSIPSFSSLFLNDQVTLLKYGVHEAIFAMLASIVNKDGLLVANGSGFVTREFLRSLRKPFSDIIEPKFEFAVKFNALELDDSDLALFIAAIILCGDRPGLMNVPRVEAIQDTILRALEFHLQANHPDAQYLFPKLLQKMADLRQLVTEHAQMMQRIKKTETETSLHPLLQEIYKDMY
Sequence of Nuclear respiratory factor 1 (Homo sapiens) (Q16656 whole entry, looked up): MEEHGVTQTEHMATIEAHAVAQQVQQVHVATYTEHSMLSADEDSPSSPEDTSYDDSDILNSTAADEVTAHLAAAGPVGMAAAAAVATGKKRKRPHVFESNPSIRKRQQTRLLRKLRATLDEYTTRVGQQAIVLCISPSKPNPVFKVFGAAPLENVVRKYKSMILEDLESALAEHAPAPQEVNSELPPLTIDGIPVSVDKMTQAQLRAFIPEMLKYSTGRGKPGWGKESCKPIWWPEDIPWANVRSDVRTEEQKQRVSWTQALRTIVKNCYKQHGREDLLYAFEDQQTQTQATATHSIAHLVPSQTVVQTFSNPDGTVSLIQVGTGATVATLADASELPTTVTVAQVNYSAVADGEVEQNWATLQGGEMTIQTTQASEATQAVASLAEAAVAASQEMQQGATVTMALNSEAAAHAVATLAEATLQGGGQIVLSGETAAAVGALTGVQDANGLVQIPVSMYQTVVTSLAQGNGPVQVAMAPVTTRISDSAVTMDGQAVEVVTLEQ
Sequence of human Peroxisome Proliferator-activated Receptor alpha (PPARa), PPARA (gene 5465) (Q07869 whole entry, looked up, the tested form may be a part): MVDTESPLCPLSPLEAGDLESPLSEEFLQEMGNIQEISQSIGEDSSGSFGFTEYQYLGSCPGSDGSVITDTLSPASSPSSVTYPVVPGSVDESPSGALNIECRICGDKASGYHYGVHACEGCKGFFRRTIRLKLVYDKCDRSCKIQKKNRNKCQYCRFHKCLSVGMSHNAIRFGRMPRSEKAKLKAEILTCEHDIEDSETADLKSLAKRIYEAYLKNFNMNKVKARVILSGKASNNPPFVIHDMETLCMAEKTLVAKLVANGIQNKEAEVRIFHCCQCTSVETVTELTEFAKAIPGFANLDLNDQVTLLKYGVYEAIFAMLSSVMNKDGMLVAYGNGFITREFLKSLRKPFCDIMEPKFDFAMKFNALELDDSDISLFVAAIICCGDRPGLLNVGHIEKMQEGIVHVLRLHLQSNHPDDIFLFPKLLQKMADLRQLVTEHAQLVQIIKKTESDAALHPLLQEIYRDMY
Sequence of human Retinoic Acid Receptor gamma (RARg), RARG (gene 5916) (P13631 whole entry, looked up, the tested form may be a part): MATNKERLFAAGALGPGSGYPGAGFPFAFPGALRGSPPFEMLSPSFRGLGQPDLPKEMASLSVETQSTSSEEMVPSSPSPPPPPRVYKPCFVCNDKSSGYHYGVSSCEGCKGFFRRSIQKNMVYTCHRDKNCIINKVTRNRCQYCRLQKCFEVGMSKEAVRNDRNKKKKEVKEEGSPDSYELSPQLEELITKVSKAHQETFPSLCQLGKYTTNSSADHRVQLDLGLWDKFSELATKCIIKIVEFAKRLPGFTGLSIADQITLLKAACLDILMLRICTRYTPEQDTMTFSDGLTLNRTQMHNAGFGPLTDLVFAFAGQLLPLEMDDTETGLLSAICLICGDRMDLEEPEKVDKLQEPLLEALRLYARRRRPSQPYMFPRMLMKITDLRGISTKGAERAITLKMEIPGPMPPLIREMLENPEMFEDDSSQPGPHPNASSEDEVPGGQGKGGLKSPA

`OCC(O)CC(F)(F)C(F)(F)C(F)(F)C(F)(F)C(F)(F)C(F)(F)C(F)(F)C(F)(F)F` (configuration not stated): the compound was called inactive in test [1], in [2], in test [3], in test [4], in [5] and in test [6]. Moreover, the outcome in test [7], in test [8], in test [9], in test [10], in test [11] and in [12] was inactive. The result in test [13], in test [14], in [15], in test [16], in [17] and in test [18] was inactive. In test [19], the compound was called inactive.
Turning to `NCC(F)(F)C(F)(F)C(F)(F)C(F)(F)C(F)(F)C(F)(F)F`, the call in test [1], in test [2], in test [3], in [4], in [5] and in [6] was inactive. Moreover, the outcome in test [7], in test [8], in test [10], in [11], in test [12] and in test [13] was inactive. For the same compound, the compound was classed as inactive in [14], in test [15], in test [16], in test [17] and in test [18].
Regarding `FC(F)(F)C(F)(F)C(F)(F)C(F)(F)C(F)(F)C(F)(F)C(F)(F)CCI`, the result in test [1], in test [2], in test [3], in test [4], in test [6] and in test [7] was inactive. Further, the result in test [8], in test [10], in [11], in [20], in test [12] and in test [13] was inactive. The outcome in [16] and in [18] was inactive. Further, in test [5], the AC50 was 30.6 µM (active).
Take `C=CCOC(=O)CC(C)C`: the outcome in test [1], in test [2], in test [3], in [4], in test [5] and in [6] was inactive. In [7], the call was inactive.
With `O=C(O)CCC(F)(F)C(F)(F)C(F)(F)C(F)(F)C(F)(F)C(F)(F)C(F)(F)F`, the compound was classed as inactive in test [1], in test [2], in [3], in test [4], in test [6] and in [8]. Besides, the outcome in test [10], in [11], in test [20], in [12], in [13] and in [16] was inactive. Besides, the result in [18] was inactive. Also, the AC50 in [5] is 94.9 µM (active); in test [7] it was 204 µM (active); in [17] it was 150 µM (active).
For `CC(C)C(=O)OCc1ccccc1`, the result in test [1], in [2], in test [3], in test [4], in [5] and in [6] was inactive. For the same compound, the compound was classed as inactive in test [7].
Turning to `C[Si](Cl)(Cl)CCC(F)(F)C(F)(F)C(F)(F)C(F)(F)C(F)(F)C(F)(F)F`, the compound was called inactive in test [1], in test [2], in test [3], in [4], in test [5] and in test [6]. Besides, the compound was classed as inactive in [7], in test [8], in test [9], in test [10], in test [11] and in test [12]. The outcome in test [13], in test [14], in test [15] and in test [16] was inactive.
As to `CC(C)(C)c1cc(CCC(=O)NCCCCCCNC(=O)CCc2cc(C(C)(C)C)c(O)c(C(C)(C)C)c2)cc(C(C)(C)C)c1O`, the compound was called inactive in [1], in test [2], in test [3], in test [4], in [5] and in test [6]. Further, the result in test [7], in test [8], in test [9], in [10], in test [11] and in [13] was inactive. For the same compound, the result in test [16] and in test [17] was inactive. Further, in test [18], the AC50 was 0.0823 µM (active).
